According to PubChem BioAssay (EPA / NIEHS):
Records with an inconclusive call do not appear. Activity calls are given as the source filed them. How the source made its calls, unless noted: active means hit-call score of the fitted dose curve at least 0.9, where 1 is the maximum; inactive means score below 0.9.

Tests used:
[1] = biological target: Myc proto-oncogene protein (Homo sapiens) (UniProt P01106); assay: ATG_Myc_CIS: Attagene CIS-FACTORIAL HepG2 Assay for human Myelocytomatosis (Myc) Proto-Oncogene Transcription Factor (AID 2282990); conditions: HepG2, Attagene cis-reporter transcription factor activity; actives raise or lower the signal
Myc proto-oncogene protein (Homo sapiens), sequence (P01106 whole entry, looked up): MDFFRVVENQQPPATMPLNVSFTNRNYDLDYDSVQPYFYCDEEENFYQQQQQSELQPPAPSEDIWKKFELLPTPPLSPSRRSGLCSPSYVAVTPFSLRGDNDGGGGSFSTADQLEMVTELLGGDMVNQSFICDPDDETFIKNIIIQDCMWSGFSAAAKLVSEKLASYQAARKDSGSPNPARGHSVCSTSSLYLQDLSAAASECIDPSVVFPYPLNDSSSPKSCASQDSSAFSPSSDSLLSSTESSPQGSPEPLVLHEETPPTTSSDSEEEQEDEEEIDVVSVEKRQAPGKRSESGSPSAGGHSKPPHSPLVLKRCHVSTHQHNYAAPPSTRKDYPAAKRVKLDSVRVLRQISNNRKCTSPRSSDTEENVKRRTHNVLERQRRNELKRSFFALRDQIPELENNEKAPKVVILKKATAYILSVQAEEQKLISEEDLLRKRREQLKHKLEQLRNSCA
Method in brief: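 HepG2, transient MRTU transfection (cis promoters, endogenous TFs); 24 h dosing; TriZol RNA → oligo(dT) RT → PCR → 6-FAM primer extension → HpaI cut → CE. Bidirectional fit vs DMSO.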

[2] = ATG_NF_kB_CIS: Attagene CIS-FACTORIAL HepG2 Assay for human Nuclear Factor Kappa B (NF-kB) (AID 2282991); conditions: HepG2 Attagene cis-factorial NF-kB reporter mRNA; actives raise or lower the signal
Method in brief: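 Multiplexed cis-reporter assay in transiently transfected HepG2. 24 h treatment; RNA isolated, RT-PCR, labelled fragments resolved by CE. DMSO baseline.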

[3] = ATG_NRF2_ARE_CIS: Attagene CIS-FACTORIAL HepG2 Assay for human Nuclear Factor Erythroid 2 Related Factor 2 (NFR2) response to Antioxidant Response Elements (ARE) (AID 2282992); conditions: HepG2 Attagene ARE/NRF2 reporter, transcription factor activity; actives raise or lower the signal;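 on AC50: reporter mRNA level measured by RT-PCR and capillary electrophoresis fluorescence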
Method in brief: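 HepG2 cells transiently transfected with multiplexed cis-element reporter constructs, 24 h after chemical dosing; reporter mRNA quantified by RT-PCR, fluorescent primer extension, HpaI digestion and capillary electrophoresis. Bidirectional fit relative to DMSO.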

[4] = ATG_Oct_MLP_CIS: Attagene CIS-FACTORIAL HepG2 Assay for human Octamer-Binding Transcription Factor (Oct) (AID 2282993); conditions: HepG2 Attagene cis-factorial Oct reporter, mRNA; actives raise or lower the signal
Method in brief: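 Read-out: reporter mRNA via RT-PCR plus capillary electrophoresis of 6-FAM-labelled fragments. Transiently transfected HepG2, 24 h exposure, endogenous TF activity on cis elements. Gain or loss of signal fitted relative to DMSO.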

[5] = biological target: Cellular tumor antigen p53 (Homo sapiens) (UniProt P04637); assay: ATG_p53_CIS: Attagene CIS-FACTORIAL HepG2 Assay for human p53 Transcription Factor (AID 2282994); conditions: HepG2 p53 cis-element reporter, Attagene mRNA; actives raise or lower the signal
Cellular tumor antigen p53 (Homo sapiens), sequence (P04637 whole entry, looked up): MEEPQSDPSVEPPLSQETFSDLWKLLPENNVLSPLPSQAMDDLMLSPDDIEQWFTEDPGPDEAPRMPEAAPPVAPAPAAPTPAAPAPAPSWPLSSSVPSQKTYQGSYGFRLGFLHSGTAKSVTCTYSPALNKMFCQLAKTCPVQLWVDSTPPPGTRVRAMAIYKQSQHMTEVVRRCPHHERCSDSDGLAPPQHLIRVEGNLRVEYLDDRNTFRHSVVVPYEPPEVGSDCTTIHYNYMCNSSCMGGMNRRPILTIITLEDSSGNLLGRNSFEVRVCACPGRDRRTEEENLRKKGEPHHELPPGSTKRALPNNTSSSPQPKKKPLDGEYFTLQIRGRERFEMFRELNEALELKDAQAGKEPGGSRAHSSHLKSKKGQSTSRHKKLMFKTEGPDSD
Method in brief: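 HepG2 cells transiently transfected with cis-regulated multiple reporter transcription units, dosed 24 h. Reporter mRNA measured by RT-PCR, 6-FAM primer extension, HpaI digestion and capillary electrophoresis; bidirectional fit relative to DMSO.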

[6] = BSK_3C_TissueFactor: BioMAP Diversity Plus: 3C Assay for Tissue Factor Biomarker Activity (AID 2282997); conditions: BioMAP 3C HUVEC, tissue factor biomarker readout; actives raise or lower the signal
Method in brief: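 Dosing of human umbilical vein endothelial cells preceded a 24 h incubation. Tissue Factor was then read by ELISA, with increases and decreases both scored relative to DMSO controls.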

[7] = BSK_3C_uPAR: BioMAP Diversity Plus: 3C Assay for Urokinase-type plasminogen activator receptor (uPAR) Biomarker Activity (AID 2282998); conditions: BioMAP 3C HUVEC, uPAR biomarker ELISA; actives raise or lower the signal
Method in brief: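 HUVEC primary cells; 24 h post-dose; uPAR by ELISA; gain or loss of signal fitted bidirectionally vs DMSO baseline.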

[8] = BSK_3C_VCAM1: BioMAP Diversity Plus: 3C Assay for Vascular cell adhesion molecule 1 (VCAM1) Biomarker Activity (AID 2282999); conditions: BioMAP 3C HUVEC, VCAM1 ELISA, cytokine-stimulated; actives raise or lower the signal
Method in brief: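 Endothelial cells from human umbilical vein are treated with test chemical. At 24 h, VCAM-1 is measured by ELISA, and responses in either direction are fitted relative to DMSO.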

[9] = BSK_4H_Eotaxin3: BioMAP Diversity Plus: 4H Assay for Eotaxin 3 Biomarker Activity (AID 2283000); conditions: primary human endothelial cells (HUVEC); actives raise or lower the signal
Method in brief: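 Human umbilical vein endothelial cells (BSK_4H system) dosed with test chemical; Eotaxin-3 (CCL26) measured by ELISA 24 h after dosing. Bidirectional curve fitting relative to DMSO negative control as baseline.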

[10] = biological target: human Peroxisome Proliferator-activated Receptor alpha (PPARa), PPARA (gene 5465) (UniProt Q07869); assay: ATG_PPARa_TRANS: Attagene TRANS-FACTORIAL HepG2 Assay for human Peroxisome Proliferator-activated Receptor alpha (PPARa) (AID 2283001; active means hit-call score of the fitted dose curve at least 0.9, where 1 is the maximum;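 on AC50: potency for gain of reporter signal over DMSO so agonist or activator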)
human Peroxisome Proliferator-activated Receptor alpha (PPARa), PPARA (gene 5465), sequence (Q07869 whole entry, looked up, the tested form may be a part): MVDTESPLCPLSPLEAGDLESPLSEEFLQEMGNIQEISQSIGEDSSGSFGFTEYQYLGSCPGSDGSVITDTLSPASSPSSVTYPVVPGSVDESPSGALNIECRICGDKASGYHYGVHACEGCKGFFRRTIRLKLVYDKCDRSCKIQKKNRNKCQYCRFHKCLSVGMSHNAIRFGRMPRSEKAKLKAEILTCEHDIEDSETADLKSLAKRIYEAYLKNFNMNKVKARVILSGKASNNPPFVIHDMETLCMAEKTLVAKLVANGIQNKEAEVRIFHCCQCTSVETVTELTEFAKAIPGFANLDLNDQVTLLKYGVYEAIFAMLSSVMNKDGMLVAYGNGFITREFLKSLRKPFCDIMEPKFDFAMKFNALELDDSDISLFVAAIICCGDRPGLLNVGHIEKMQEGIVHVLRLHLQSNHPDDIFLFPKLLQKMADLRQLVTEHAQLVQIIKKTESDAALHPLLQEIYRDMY
Method in brief: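 Reporter transcripts from GAL4-UAS units in transfected HepG2 were quantified 24 h after dosing. Detection used reverse transcription, PCR, fluorescent primer extension and capillary electrophoresis, with DMSO as baseline.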

Measured: AC50

NCC1(Cc2noc(=O)[nH]2)CCCCC1
not listed: [10]
inactive: all other assays above

CC(C)c1ccc(C(=O)N=C(N)N)cc1S(C)(=O)=O
not listed: [10]
inactive: all other assays above

Cc1cccc([N+](=O)[O-])c1C
not listed: [10]
inactive: all other assays above

Cc1cccc(Nc2cc(Cl)nc(SCC(=O)O)n2)c1C
not listed: [10]
inactive: all other assays above

Nc1ccc2c(c1)C(=O)c1ccccc1C2=O
active: [3] 3.98 µM | [7] 6.96 µM
not listed: [10]
inactive: all other assays above

CNC(=O)[C@H]1O[C@@H](n2cnc3c(NCc4cc(Cl)ccc4OCc4cc(C)no4)ncnc32)[C@H](O)[C@@H]1N
not listed: [10]
inactive: all other assays above

CCCCCCCCCCCCCCCCCC(=O)O
inactive: all assays above

CN1CCN(Cc2cc(-c3ccc4[nH]c(=O)oc4c3)co2)[C@@H](c2ccc(F)cc2)C1
active: [2] 8.72 µM | [3] 61.4 µM | [4] 45.4 µM | [5] 12.1 µM | [7] 26.7 µM
inactive: [1] | [6] | [8] | [9] | [10]

C[C@]12C=CC(=O)C=C1CC[C@@H]1[C@@H]2C(=O)C[C@@]2(C)[C@H]1CC[C@]2(O)C(=O)CO
inactive: all assays above

Cc1ccc(C)c(C)c1
inactive: all assays above

Oc1ccc2c(c1)OC[C@@H](N1CCC(O)(c3ccc(F)cc3)CC1)[C@H]2O
active: [3] 23.4 µM | [4] 27.1 µM
inactive: all other assays above

CC(C)(C)c1cc(O)c(C(C)(C)C)cc1O
active: [1] 114 µM | [3] 30.5 µM | [4] 33 µM | [6] 7.03 µM | [8] 9.79 µM | [9] 6.65 µM
inactive: [2] | [5] | [7] | [10]

Clc1cc(Cl)c(Cl)cc1Cl
active: [6] 6.33 µM
inactive: all other assays above

CCNc1cccc(C)c1
inactive: all assays above

CCCCCCCCCCC
inactive: all assays above

Oc1ccc2ccccc2c1N=Nc1ccccc1
active: [3] 1.42 µM | [6] 6 µM | [9] 1.7 µM
inactive: all other assays above

C1CCC(SSC2CCCCC2)CC1
active: [3] 75.5 µM | [6] 20 µM | [8] 26.5 µM | [9] 32.7 µM
inactive: all other assays above

Cc1ccc2ncccc2c1
inactive: all assays above

COC(=O)c1ccc(O)cc1
inactive: all assays above

OC[C@@H](O)[C@@H](O)[C@H](O)[C@H](O)CO
inactive: all assays above

CCOC(=O)C(C)(C)Oc1ccc(Cl)cc1
active: [10] 37.2 µM
inactive: all other assays above
